Laboratory results as given in PubChem BioAssay AID720566 (Broad Institute, 2013).
Measured potencies and affinities stand elsewhere. Activity calls are given as the source filed them.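 Rule for the calls: active = in all runs, an absorbance decrease of 25% or more of the average positive control decrease; inconclusive = runs conflict, with both active and inactive results; inactive = all runs inactive, opposite-direction effects included.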

molecular target: Protein disulfide-isomerase A6 (Homo sapiens) (UniProt Q15084); assay: inhibitors of ERp5-mediated insulin aggregation, dose response, biochemical, turbidity, absorbance 650 nm, cherry-picked samples (AID 720566); settings: Recombinant ERp5 insulin aggregation; series mostly up to 35 µM; activity change, negative = inhibition: at the top concentration;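 note: negative values mean less insulin aggregation so ERp5 inhibition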
Sequence (Q15084 whole entry, looked up): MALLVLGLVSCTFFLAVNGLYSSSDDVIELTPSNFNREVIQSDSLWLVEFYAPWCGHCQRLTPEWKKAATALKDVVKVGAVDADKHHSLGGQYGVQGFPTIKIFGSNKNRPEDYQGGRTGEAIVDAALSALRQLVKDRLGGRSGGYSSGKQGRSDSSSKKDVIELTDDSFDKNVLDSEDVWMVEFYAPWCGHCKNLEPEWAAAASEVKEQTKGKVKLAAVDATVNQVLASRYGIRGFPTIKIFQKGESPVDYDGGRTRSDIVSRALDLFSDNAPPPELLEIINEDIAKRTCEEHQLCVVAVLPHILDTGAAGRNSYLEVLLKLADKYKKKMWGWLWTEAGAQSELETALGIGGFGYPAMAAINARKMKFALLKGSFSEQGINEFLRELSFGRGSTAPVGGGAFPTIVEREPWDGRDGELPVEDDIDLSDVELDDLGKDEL

Activity change, negative = inhibition, inactive:
O=C(C[C@@H]1C[C@H]2c3cc(NC(=O)Nc4ccccc4F)ccc3O[C@H]2[C@H](CO)O1)NCC(F)(F)F 0.289%, O=C(NNC(=O)c1ccc2ccccc2c1)Nc1ccc(F)cc1 -2.38%, COCC(=O)N1CC2(C1)CN(Cc1ccccc1F)[C@H](CO)c1[nH]c3cc(OC)ccc3c12 -8.2%, COc1ccc(Cc2nnc(SCC(=O)NC3(C#N)CCCCC3)n2N)cc1 3.28%, C[C@H](CO)N1C[C@H](C)[C@@H](CN(C)Cc2ccc(C(=O)O)cc2)Oc2ccc(NS(=O)(=O)c3cccs3)cc2CC1=O 3.54%, C[C@H]1CN([C@@H](C)CO)C(=O)c2cc(-c3cccc(C#N)c3)cnc2O[C@@H]1CN(C)Cc1cncnc1 1.3%, C[C@H](CO)N1C[C@H](C)[C@@H](CN(C)S(=O)(=O)c2cn(C)cn2)Oc2ccc(NC(=O)c3ccncc3)cc2CC1=O 1.49%, C[C@@H]1CN([C@@H](C)CO)C(=O)c2cc(-c3cccc(C#N)c3)cnc2O[C@H]1CN(C)Cc1cncnc1 1.12%, Cc1ccc(S(=O)(=O)C=CS(=O)(=O)c2ccc(C)cc2)cc1 -25.3%, COCCNC(=O)C[C@@H]1C[C@H]2c3cc(NC(=O)NC4CCCC4)ccc3O[C@H]2[C@@H](CO)O1 -8.2%, COc1ccccc1NS(=O)(=O)c1ccc(C(=O)N2CCN(c3ccccn3)CC2)cc1 -5.32%, O=C(C[C@@H]1CC[C@@H]2[C@H](COC[C@@H](O)CN2S(=O)(=O)c2ccccc2)O1)NCCN1CCCC1 2.02%, C[C@@H]1CN([C@H](C)CO)C(=O)c2cc(-c3cccc(C#N)c3)cnc2O[C@H]1CN(C)Cc1cncnc1 1.45%, Cc1ccc(S(=O)(=O)N(CC(O)CN2CCOCC2)c2cccc([N+](=O)[O-])c2)cc1 (stereo not drawn) -10.8%, C[C@H](CO)N1C[C@H](C)[C@@H](CN(C)S(=O)(=O)c2ccc(Oc3ccccc3)cc2)OCc2cnnn2CCCC1=O 3.54%, CCCN(C)C[C@@H]1Oc2cc(-c3ccc(F)cc3)ccc2S(=O)(=O)N([C@@H](C)CO)C[C@@H]1C 4.34%, C[C@@H]1CN([C@H](C)CO)C(=O)c2cccc(NS(=O)(=O)c3ccc(Cl)cc3)c2O[C@@H]1CN(C)Cc1ccc(C(F)(F)F)cc1 -7.04%, CCCNC(=O)C[C@H]1C[C@H]2c3cc(NS(C)(=O)=O)ccc3O[C@H]2[C@@H](CO)O1 -11.5%, Cc1cccc(S(=O)(=O)N(C)C[C@H]2OCc3cnnn3CCCC(=O)N([C@@H](C)CO)C[C@H]2C)c1 4.42%, C[C@@H]1CN([C@H](C)CO)C(=O)Cc2cc(NS(=O)(=O)c3ccc(F)cc3)ccc2O[C@@H]1CN(C)S(=O)(=O)c1cn(C)cn1 -5.88%, C/C=C/c1ccc2c(c1)O[C@@H](CN(C)S(C)(=O)=O)[C@H](C)CN([C@@H](C)CO)S2(=O)=O 2.99%, CN(CC(=O)Nc1ccc(F)cc1)CC(=O)NC1CCCCC1 9.17%, CN1C(=O)c2cc(NC(=O)C3CCCCC3)ccc2OC[C@@H]2O[C@@H](CC(=O)NC3CCCC3)CC[C@H]21 2.02%, CO[C@H]1CN(C)C(=O)c2cc(NC(=O)CC(F)(F)F)ccc2OC[C@H](C)N(C(=O)C2CC2)C[C@@H]1C 2.98% [at 30 µM], CC(C)C#Cc1cnc2c(c1)C(=O)N([C@@H](C)CO)C[C@@H](C)[C@H](CN(C)C(=O)c1ccccc1F)O2 4.66%, COc1cccc(CC(=O)NNC(=O)CN(C)S(=O)(=O)c2ccc(C)cc2)c1 6%, CCCNC(=O)C[C@H]1CC[C@@H]2[C@@H](COc3ccc(NC(=O)c4ccccc4)cc3C(=O)N2C)O1 3.57%, Cc1ccc([C@H]2N[C@]3(CCCN(Cc4ccc(Cl)cc4)C3=O)[C@H]3C(=O)N(C)C(=O)[C@@H]23)cc1 -3.74%, CCC(=O)Nc1ccc2c(c1)C(=O)N(C)[C@H]1CC[C@H](CC(=O)NCC3CC3)O[C@H]1CO2 -1.49%, COC(=O)C[C@@H]1C[C@@H]2c3cc(NC(=O)Cc4ccncc4)ccc3O[C@@H]2[C@H](CO)O1 0.675%, CCCC(=O)N1CC2(C1)CN(C(=O)C1CCCCC1)[C@H](CO)c1[nH]c3cc(OC)ccc3c12 3.38%, C[C@H]1CN([C@@H](C)CO)C(=O)c2cccc(NC(=O)Nc3cccc4ccccc34)c2O[C@@H]1CN(C)C(=O)Nc1ccc(C(F)(F)F)cc1 2.99%, O=C(COC(=O)CCc1nc2ccccc2c(=O)[nH]1)Nc1c(Cl)cccc1C(F)(F)F 13.4%
